Screening data deposited in PubChem BioAssay by National Center for Advancing Translational Sciences (NCATS).
Shown are actives, neighbours in structure and some others; about 21% of the full set was active somewhere.
Cycloheximide cs – affects cycloheximide protein synthesis inhibition readout, counter-screen; AID 2314; 12% of 300,000 active; cell reporter, cycloheximide protein synthesis inhibition counterscreen; max response, %; in the data active = max response mostly above about 13%, no sharp cut-off; inactive = mostly below about 14%; note: read at 38.3 µM for the half of the compounds with a filed dose; 0% is about no effect
NS1 inh – influenza NS1 inhibition. Potency, µM (doses to about 46.1 µM), for the others: top-dose activity, positive = more growth. 0.4% of 270,000 active. AID 2326; calls by dose curve; note: potency is the fitted concentration of half-maximal effect; actives are rising curves; nearly all actives have a fitted effect of over 50% in size
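Recovery from NS1-induced slow growth read by OD600 in budding yeast switched to galactose assay medium (pH 6.0, -URA) at 1:100 dilution. Compound 23 nl per well; the matching strain lacking NS1 serves as control.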
Giardia FBPA inh – Giardia lamblia aldolase inhibition; 0.71% of 290,000 active; A8B2U2; Potency, µM (highest dose often 59.6 µM), without a hit: at the highest dose activity, negative = inhibition, hits mostly inhibitors; purified Giardia FBPA; note: potency is the fitted concentration of half-maximal effect; % is set by controls: 0 for no effect and ±100 for the full control effect; nearly all actives have a fitted effect of over 55% in size
Target sequence (A8B2U2 whole entry, looked up): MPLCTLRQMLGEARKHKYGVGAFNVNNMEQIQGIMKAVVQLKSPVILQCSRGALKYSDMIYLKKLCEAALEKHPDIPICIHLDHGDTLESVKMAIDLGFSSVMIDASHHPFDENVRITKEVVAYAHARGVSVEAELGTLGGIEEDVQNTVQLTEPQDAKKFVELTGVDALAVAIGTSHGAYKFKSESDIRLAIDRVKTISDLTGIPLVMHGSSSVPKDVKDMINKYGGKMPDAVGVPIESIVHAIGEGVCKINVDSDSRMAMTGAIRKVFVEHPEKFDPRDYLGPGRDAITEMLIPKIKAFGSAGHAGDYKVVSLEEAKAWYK
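Giardia FBPA (40 nM reagent) was preincubated 10 min at RT with compound (up to 57.5 uM final), then substrate plus GAPDH/TPI/NAD/arsenate coupling system with diaphorase/resazurin was added; resorufin fluorescence (525/598 nm) was read after 20 min.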
Shiga inhibitor – inhibitors of Shiga toxin in Vero cells; Vero cells, Shiga toxin protein synthesis inhibition reporter; inhibition, % at 38.7 µM; 9.2% of 290,000 active; AID 2315; in the data active = inhibition mostly above about 28%, no sharp cut-off; inactive = mostly below about 43%; note: 0% is about no effect
Pf growth 48h – inhibits P. falciparum growth in the first generation, 48 h; P. falciparum luciferase growth in erythrocytes, 48 h; Potency, µM (top dose mostly 28.7 µM), inactives show at the highest dose activity change, negative = inhibition, usual class: inhibitors; 5.9% of 310,000 active; note: potency is the fitted concentration of half-maximal effect; % is set by controls: 0 for no effect and ±100 for the full control effect
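Cell-based growth assay: transgenic P. falciparum expressing firefly luciferase, cultured in red cells within RPMI 1640 containing 0.5% w/v Albumax, 24 mM bicarbonate and gentamycin. A drop in luciferase activity indicates inhibition.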
Pf growth 96h – P. falciparum growth inhibition at 96 hours; P. falciparum luciferase reporter growth, 96 h; Potency, µM (doses to about 28.7 µM), inactives show at the highest dose activity change, negative = inhibition, actives largely listed as inhibitors; 6.9% of 320,000 active; AID 504834; note: potency is the fitted concentration of half-maximal effect; % is set by controls: 0 for no effect and ±100 for the full control effect
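Compounds incubated with erythrocytes infected by luciferase-expressing P. falciparum (2% hematocrit, 0.05% parasitemia final) for 96 hours, 37 C in 5% CO2. Growth inhibition scored as decreased luciferase luminescence.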
* = called active by the depositor; ? = inconclusive; / = not tested or not shown; + = active, no number; [ ] = another dose, or the depositor's remark. Unless noted, calls come from the whole dose curve; as a rule, active = well fitted curve in the direction sought with a large enough effect; inconclusive = small, poorly fitted or top-dose-only effect, or another doubt; inactive = no such curve, though single readings can be large; an effect the other way counts as inactive or inconclusive.

SMILES	Cycloheximide cs	NS1 inh	Giardia FBPA inh	Shiga inhibitor	Pf growth 48h	Pf growth 96h
CCCCN(C(=O)c1ccc(S(=O)(=O)N(CC)CC)cc1)c1c(N)n(CCC)c(=O)[nH]c1=O	3.1	-7.4%	-0.4%	23.2	-10.5%	10.9%
CCO[C@H]1OC(C(=O)N2CCN(Cc3ccc4c(c3)OCO4)CC2)=C[C@@H](c2ccccc2)[C@@H]1CCCO	-5.6	-5.4%	14.1%	-11.7	?	?
CCc1nnc(NS(=O)(=O)c2ccc(NC(=O)CCC(=O)O)cc2)s1	-0.4	-13.9%	-22.9%	-10.0	-4.3%	-15.7%
CCOC(=O)c1ccc(NC(=S)NC2CCCC2)cc1	22.3*	-41.8%	0.0%	+	19.3%	?
O=C(c1cnc2nc3ccccc3n2c1)c1cc(F)ccc1O	13.5*	0.6%	-17.2%	11.3	23.1%	?
COc1ccc(S(=O)(=O)N2CCOCC2)cc1NC(=O)C1COc2ccccc2O1 (stereo unspecified)	/	/	/	/	3.5%	5.5%
Cc1cc(C)c2nc(C)cc(N/N=C/c3ccc(O)cc3)c2c1	-11.8	-15.0%	13.9%	-9.9	0.131µM*	-2.2%
Cc1cc(C)c2c(CC(=O)NCc3ccco3)coc2c1	9.1	-8.9%	1.4%	16.1	7.9%	1.04µM*
NS(=O)(=O)c1ccc(NC(=O)COc2ccc(Cl)cc2)cc1	-3.5	3.3%	8.3%	-7.2	/	25.0%
CCOc1cc(C=O)cc(Br)c1OCC(N)=O	-7.7	-3.4%	4.4%	-3.9	-37.3%[1.15 µM]	?
O=C(/C=C/c1cccs1)Nc1nncs1	33.5*	-5.7%	5.0%	53.6*	47.4%	97.8%
NS(=O)(=O)c1ccc(CCNC(=O)C2CCCN(S(=O)(=O)c3cccnc3)C2)cc1 (stereo unspecified)	-7.2	-4.4%	0.8%	2.2	/	7.38µM*
O=C(O)c1cccc(CSc2nnc(Cc3ccccc3)o2)c1	14.7	-19.3%	13.0%	44.3*	47.3%	/
COc1ccc2nc(N3CCCC3)c(C#N)cc2c1	16.3	-15.5%	-6.9%	22.0	/	8.28µM*
CCN(CC)c1ccc(/C=C/[N+](=O)[O-])cc1	11.6*	/	-13.5%	28.6	9.8%	16.7%
CNC(=S)N1N=C(c2ccccc2)CC1c1ccc(OC)c(OC)c1 (stereo unspecified)	-1.5	3.0%	9.4%	-10.2	-17.9%	-14.2%
CCOc1cccc(C(=O)NC(=S)Nc2cccnc2)c1	38.1*	25.6%	?	80.1*	38.6%	2.62µM*
O=C(CCSc1nnc(-c2ccco2)o1)N1CCOCC1	17.1	/	6.5%	51.5	10.2%	97.3%
COc1ccc(/C=N/NC(=O)c2ccc(COc3ccccc3Cl)o2)cc1	14.7	3.1%	-1.7%	21.8	0.0%	?
COC(=O)c1ccccc1C(=O)N(Cc1cccnc1)CC1CCCN(C2CCCCC2)C1 (stereo unspecified)	6.5	-4.1%	-7.3%	13.0	?	13.1µM*
CCN(CC)c1ccc(/C=N/NC(=O)c2cnccn2)cc1	42.1*	/	-4.8%	108.3*	310.4%	?
O=C1CCc2cc(S(=O)(=O)NCCC(=O)NC3CCCCC3)ccc2N1	-1.6	-5.7%	-1.2%	-1.9	9.5%	59.8%
CCO[C@@H]1OC(C(=O)N2CCN(Cc3ccc4c(c3)OCO4)CC2)=C[C@H](c2ccc3c(c2)OCO3)[C@H]1CCCO	-1.0	-13.0%	-5.6%	-7.1	?	3.29µM*
CCN(CC)S(=O)(=O)c1ccc2c(c1)c(=O)c(C(=O)N1CCN(c3ccccn3)CC1)cn2C	0.3	-5.7%	22.5%	-6.9	-7.4%	0.522µM*
COC(=O)c1cc2oc(C)cc2n1CC(=O)N1CCCc2ccccc21	13.7	-8.7%	-3.9%	31.6	?	6.57µM*
SMILES	Cycloheximide cs	NS1 inh	Giardia FBPA inh	Shiga inhibitor	Pf growth 48h	Pf growth 96h
CCCCNC(=S)N/N=C/c1sccc1C	8.5	/	6.7%	35.8	?	?
CSCCC(NS(=O)(=O)c1ccccc1)C(=O)OC(C)C(=O)Nc1ccc(Cl)cn1 (stereo unspecified)	/	/	/	/	8.4%	-21.2%
COc1ccccc1CC(=O)N1CCC(CCC(=O)NC2CC2)CC1	-2.1	1.0%	/	6.8	?	226.3%
COc1ccc(Cl)cc1S(=O)(=O)N1CCCC(C(=O)NCCc2ccccc2)C1 (stereo unspecified)	4.5	-23.4%	/	21.8	37.8%	10.4µM*
COc1ccc(-c2cc3ncc(-c4ccccc4)c(N)n3n2)cc1	36.1*	-2.0%	-8.1%	61.4*	211.0%	-47.7%
COc1cccc(CCC(=O)Nc2cccc(S(=O)(=O)N3CCCC3)c2)c1OC	/	/	/	/	9.28µM*	8.28µM*
CCC(=O)NC(c1cc(Cl)c2cccnc2c1O)C1CC1 (stereo unspecified)	/	/	/	/	3.7µM*	2.94µM*
Cc1ccc(C(=O)NCCC(=O)NCc2ccco2)cc1	-2.5	-3.4%	1.6%	-5.0	28.0%	10.4µM*
Cc1cc(C)nc(/N=C(\N)N(Cc2ccccc2)Cc2ccccc2)n1	-4.9	-5.7%	8.6%	-1.7	?	10.4µM*
COc1ccc(N(C(=O)Cn2nnc(-c3ccc(F)cc3)n2)C(C)C(=O)NC2CCCC2)cc1OC (stereo unspecified)	0.8	7.1%	-0.8%	-8.1	?	-15.7%
CCOc1ccccc1N=C1SC(CC(=O)Nc2ccc(OC)cc2OC)C(=O)N1CCC1=CCCCC1 (stereo unspecified)	4.1	4.8%	-8.4%	-5.8	?	4.15µM*
CCOC(=O)c1ccc(NC(=O)C2CCCN(S(=O)(=O)c3ccc(F)cc3)C2)cc1 (stereo unspecified)	-2.9	17.1%	-6.5%	-15.7	/	8.28µM*
CCCn1c(N)c(C(=O)CSc2nnc(Cc3ccccc3)o2)c(=O)n(C)c1=O	3.0	-8.1%	12.0%	1.5	8.28µM*	?
Cc1ccc(Nc2cnn(C34CC5CC(CC(CC(=O)O)(C5)C3)C4)c(=O)c2Cl)c(Cl)c1	-3.0	/	-9.0%	-2.1	7.4%	-25.6%
CC(=O)Nc1cccc(NC(=O)c2ccc3[nH]c(C)c(C)c3c2)c1	20.4*	8.3%	-16.8%	56.1*	61.5%	62.7%
N#C/C(=C\c1cc([N+](=O)[O-])c(N2CCOCC2)cc1N1CCOCC1)c1nc2ccccc2[nH]1	-0.4	4.5%	-6.9%	-1.3	?	11.7µM*
O=C(NCc1ccccc1)c1ccc(-c2ccccc2F)o1	52.1*	-43.1%	-4.7%	41.4*	61.5%	-1.9%
Cc1ccc(Nc2nc(N)c([N+](=O)[O-])c(NCc3ccccc3)n2)cc1	-1.5	-0.9%	-6.1%	25.1	?	?
CCOc1ccc(/C(O)=C2/C(=O)C(=O)N(c3cc(C)on3)C2c2ccc(C(=O)OC)cc2)cc1 (stereo unspecified)	8.8	6.3%	?	5.7	62.9%	22.9%
Cc1ccc(C2(c3noc(CN(C)CCCN4CCOCC4)n3)CCCC2)cc1	1.7	-4.8%	-0.6%	-5.7	-9.0%	8.28µM*
